Results reported in PubChem BioAssay.
Activity calls are given as the source filed them. How the calls were made is not given here.

system: Aerobactin synthetase IucA (Klebsiella pneumoniae, hypervirulent); assay: biochemical IucA inhibition screen of LOPAC library by absorbance (AID 1346212); conditions: IucA enzyme assay, absorbance (OD) readout; active compounds read low;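 tested at 8 µM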;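 further: 100% = no compound wells and 0% = no enzyme wells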

Compound	remaining activity
CCCCCN(CCCCC)C(=O)C(CCC(=O)O)NC(=O)c1ccc(Cl)c(Cl)c1 (stereo unspecified)	110% (inactive)
O=C(O)C1CCCN(CCC=C(c2ccccc2)c2ccccc2)C1 (stereo unspecified)	86.8% (inactive)
COc1cc(OC)c(/C=C2/C(=O)Nc3ccccc32)c(OC)c1	99.3% (inactive)
O=C(CCCN1CCC(O)(c2cccc(C(F)(F)F)c2)CC1)c1ccc(F)cc1	101% (inactive)
O=c1cc(-c2ccccc2)[nH]c2nc(Cl)ccc12	117% (inactive)
CC(C)(C)c1cc(/C=C(\C#N)C(N)=S)cc(C(C)(C)C)c1O	97.1% (inactive)
NC(N)=NCCC[C@H](N)C(=O)O	111% (inactive)
C[C@H]1O[C@@H](n2cc(F)c(=O)[nH]c2=O)[C@H](O)[C@@H]1O	98.9% (inactive)
O=C(c1cc(O)c(O)c([N+](=O)[O-])c1)c1ccccc1F	104% (inactive)
Nc1ncnc2c1nc(Sc1ccc(Cl)cc1)n2C1OC2COP(=O)(O)O[C@@H]2[C@@H]1O (stereo partly specified)	108% (inactive)
COC(=O)c1c(-c2cc(OC)c(OC)c(OC)c2)c2ccc(OCc3ccccn3)cc2c(=O)n1-c1ccc(N)cc1	86.8% (inactive)
O=C(Cc1ccc(Cl)c(Cl)c1)OCCN1CCCC1	117% (inactive)
O=C(O)[C@@H]1C[C@H](C(=O)O)N1	109% (inactive)
N=C(N)SCCc1ccc(CCSC(=N)N)cc1	102% (inactive)
CC[C@@H]1SC2(CCN(C)CC2)NC1=O	91.6% (inactive)
O=c1[nH]c2cc(Cl)ccc2c(O)c1-c1cccc(Oc2ccccc2)c1	120% (inactive)
